This note sets out measurements from the supplement of paper PMC6279402.

Where a name gives a salt, the structure may show the parent alone. ± gives the standard deviation of the averaged measurements.

One test deals with A549. The test is described as follows: relative viability (normalised to negative control = 1, bortezomib = 0) (fraction); higher = less cytotoxic. Conditions: inflammatory serum-free RHB-A with cytokines + LPS; 5 d + 24 h CellTiter-Blue; compound 300 nM; GSK126 pretreatment: 5 uM GSK126. (In general: Resazurin is reduced to fluorescent resorufin, in cell work by metabolically active cells.)
`S=P(N1CC1)(N1CC1)N1CC1` [Thiotepa]: the relative viability was 0.919 ± 0.064.
With `COc1cc2c(Oc3ccc4[nH]c(C)cc4c3F)ncnc2cc1OCCCN1CCCC1` [Cediranib(AZD2171)], the relative viability was determined as 0.981 ± 0.11.
On to `Cc1ccc(-n2nc(C(C)(C)C)cc2NC(=O)Nc2ccc(OCCN3CCOCC3)c3ccccc23)cc1`, for which the relative viability worked out at 1.32 ± 0.064.
As for `NC(=O)c1ccc(N(C(N)=O)c2c(F)cccc2F)nc1-c1ccc(F)cc1F`, the relative viability was 1.09 ± 0.055.
In the case of `N#C/C(=C/c1ccc(O)c(O)c1)C(=O)NCc1ccccc1` [AG-490; Tyrphostin AG 490], the relative viability came to 0.879 ± 0.15.
Still for that read-out and setting: the figure for `Cc1nc(Nc2ncc(C(=O)Nc3c(C)cccc3Cl)s2)cc(N2CCN(CCO)CC2)n1` [Dasatinib] is 1.03 ± 0.077; for `C#Cc1cccc(Nc2ncnc3cc(OCCOC)c(OCCOC)cc23)c1` it is 0.448 ± 0.041; for `O=C(NOC[C@H](O)CO)c1ccc(F)c(F)c1Nc1ccc(I)cc1F` it is 0.108 ± 0.017.
In the case of `CCc1cccc(CC)c1NC(=O)N1Cc2[nH]nc(NC(=O)c3ccc(N4CCN(C)CC4)cc3)c2C1`, the relative viability worked out at 0.701 ± 0.13.
For the molecule `CCN1CCN(Cc2ccc(-c3cc4c(N[C@H](C)c5ccccc5)ncnc4[nH]3)cc2)CC1`, the relative viability was 0.446 ± 0.042.
`CN(C)c1nc(N(C)C)nc(N(C)C)n1` [Altretamine]: the relative viability came out at 0.931 ± 0.02.

Staying with this test, now noted: inflammatory serum-free RHB-A with cytokines + LPS; 5 d + 24 h CellTiter-Blue; compound 300 nM; GSK126 pretreatment: none (vehicle).
Take `CN(C)c1ccc(-c2nc3ncc(Cl)c(N4CCN(CC(=O)Nc5nccs5)CC4)c3[nH]2)cc1`: the relative viability is 1.07 ± 0.066.
Regarding `COc1cc2/c(=N/c3ccc(Br)cc3F)nc[nH]c2cc1OCC1CCN(C)CC1` [Vandetanib], the relative viability amounted to 0.705 ± 0.044.
For the molecule `O=NN(CCCl)C(=O)NCCCl` [Carmustine], the relative viability was determined as 0.955 ± 0.072.
Turning to `N#CCNC(=O)c1ccc(-c2ccnc(Nc3ccc(N4CCOCC4)cc3)n2)cc1`, the relative viability was 1.4 ± 0.038.
In the case of `O=C(Nc1cccc(Cl)c1)Nc1ncc(CCNc2ncnc3ccsc23)s1` [SNS-314 Mesylate], the relative viability was found to be 0.505 ± 0.1.
On to `O=c1c(O)c(-c2ccc(O)c(O)c2)oc2cc(O)cc(O)c12` [QUERCETIN; Quercetin(Sophoretin); Quercetin dihydrate], for which the relative viability came to 0.945 ± 0.058.
Consider `COc1ccc2c3n(c(=NC(=O)c4cccnc4)nc2c1OC)CCN3`, for which the relative viability was determined as 0.735 ± 0.031.
As for `CN(Cc1cnc2nc(N)nc(N)c2n1)c1ccc(C(=O)N[C@@H](CCC(=O)O)C(=O)O)cc1` [Methotrexate hydrate; Methotrexate], the relative viability amounted to 0.947 ± 0.086.
Regarding `Cc1nc(NC(=O)N2CCC[C@H]2C(N)=O)sc1-c1csc(C(C)(C)C)n1`, the relative viability stood at 0.784 ± 0.059.
In the case of `O=C(NC[C@H](O)CO)c1ccncc1Nc1ccc(I)cc1F`, the relative viability turned out to be 0.159 ± 0.025.
As to `O=C1CCC(N2C(=O)c3ccccc3C2=O)C(=O)N1` (stereo not drawn), the relative viability came out at 0.87 ± 0.034.
For the molecule `CC(C)Cn1cnc2c(N)nc3ccccc3c21` [Imiquimod], the relative viability was 0.911 ± 0.019.
Same read-out and setting: the figure for `Cc1cc(Nc2cc(CN3CCOCC3)c3nc(C)c(Cc4ccc(Cl)cc4F)n3n2)n[nH]1` is 1.23 ± 0.03.
For `CS(=O)(=O)N1CCN(Cc2cc3nc(-c4cccc5[nH]ncc45)nc(N4CCOCC4)c3s2)CC1`, the relative viability worked out at 0.411 ± 0.017.
For `O=C1c2c(O)ccc(O)c2C(=O)c2c(NCCNCCO)ccc(NCCNCCO)c21` [Mitoxantrone; Mitoxantrone dihydrochloride], the relative viability stood at 0.137 ± 0.008.
As to `C[C@@H]1CCN(C(=O)CC#N)C[C@@H]1N(C)c1ncnc2[nH]ccc12`, the relative viability worked out at 1.28 ± 0.1.
`COc1cc2c(N3CCN(C(=O)Nc4ccc(OC(C)C)cc4)CC3)ncnc2cc1OCCCN1CCCCC1` [Tandutinib (MLN518)]: the relative viability was 0.862 ± 0.1.
Regarding `FC(F)(F)c1ccc(/C=C/c2nc(COc3ccc(CCCCn4ccnn4)cc3)co2)cc1` [Mubritinib (TAK 165)], the relative viability amounted to 0.94 ± 0.011.
With `NC(=O)NO` [Hydroxyurea], the relative viability is 1.06 ± 0.05.
Consider `Cn1nnc2c(C(N)=O)ncn2c1=O` [Temozolomide], for which the relative viability is 0.943 ± 0.061.
Regarding `CN1CC[C@H](c2c(O)cc(O)c3c(=O)cc(-c4ccccc4Cl)oc23)[C@H](O)C1` [Flavopiridol hydrochloride], the relative viability came to 0.00865 ± 0.0022.
Same read-out and setting: the result for `CNC(=O)c1ccc(C)c(-n2c(C)cc(OCc3ccc(F)cc3F)c(Br)c2=O)c1` reads 0.974 ± 0.085; that for `CCS(=O)(=O)c1cccc(-c2cc(C(=O)NC3CCN(C)CC3)c(C)c3[nH]c4ncc(C)cc4c23)c1`, 0.485 ± 0.031.
Take `Nc1nc2[nH]cc(CCc3ccc(C(=O)N[C@@H](CCC(=O)O)C(=O)O)cc3)c2c(=O)[nH]1` [Pemetrexed; Pemetrexed Disodium]: the relative viability came to 0.879 ± 0.095.
As for `CCOc1cc2ncc(C#N)c(Nc3ccc(OCc4ccccn4)c(Cl)c3)c2cc1NC(=O)/C=C/CN(C)C` [Neratinib], the relative viability came out at 0.183 ± 0.014.
With `NC1(c2ccc(-c3nc4ccn5c(=O)[nH]nc5c4cc3-c3ccccc3)cc2)CCC1`, the relative viability was determined as 0.522 ± 0.067.
The same measure, in the same setting: the result for `S=P(N1CC1)(N1CC1)N1CC1` [Thiotepa] reads 0.935 ± 0.032; that for `COc1cc2c(Oc3ccc4[nH]c(C)cc4c3F)ncnc2cc1OCCCN1CCCC1` [Cediranib(AZD2171)], 0.996 ± 0.051; that for `Cc1ccc(-n2nc(C(C)(C)C)cc2NC(=O)Nc2ccc(OCCN3CCOCC3)c3ccccc23)cc1`, 1.13 ± 0.23.
Consider `NC(=O)c1ccc(N(C(N)=O)c2c(F)cccc2F)nc1-c1ccc(F)cc1F`, for which the relative viability amounted to 0.995 ± 0.11.
On to `N#C/C(=C/c1ccc(O)c(O)c1)C(=O)NCc1ccccc1` [AG-490; Tyrphostin AG 490], for which the relative viability amounted to 0.873 ± 0.11.
On the same count and under the same terms, the figure for `Cc1nc(Nc2ncc(C(=O)Nc3c(C)cccc3Cl)s2)cc(N2CCN(CCO)CC2)n1` [Dasatinib] is 0.956 ± 0.12.
Take `C#Cc1cccc(Nc2ncnc3cc(OCCOC)c(OCCOC)cc23)c1`: the relative viability was found to be 0.494 ± 0.031.
The same measure, in the same setting: the figure for `O=C(NOC[C@H](O)CO)c1ccc(F)c(F)c1Nc1ccc(I)cc1F` is 0.112 ± 0.0091.
For `CCc1cccc(CC)c1NC(=O)N1Cc2[nH]nc(NC(=O)c3ccc(N4CCN(C)CC4)cc3)c2C1`, the relative viability was determined as 0.557 ± 0.075.
Regarding `CCN1CCN(Cc2ccc(-c3cc4c(N[C@H](C)c5ccccc5)ncnc4[nH]3)cc2)CC1`, the relative viability was 0.414 ± 0.068.
The same measure, in the same setting: the figure for `CN(C)c1nc(N(C)C)nc(N(C)C)n1` [Altretamine] is 0.887 ± 0.095.
